This is an account of results in PubChem BioAssay.

Structures are written as SMILES. The source made the active and inactive calls.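 The calls were made as follows, unless noted: active = inhibition above 20% together with a positive visual image hit; inconclusive = visual image hit but inhibition not above 20%; inactive = no visual image hit.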

One may read the inhibition as the drop in the measured response relative to a control, in per cent.

Test [1] in a line: inhibitors of TNFa-induced NFkB p65 translocation, primary screen, imaging, HUVEC, MLSMR starter and 10KST1 sets (AID 438).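 Also: compound added about 3h40 before a 20 min TNFalpha stimulation.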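 As to inhibition: signal is the nuclear over cytoplasmic p65 intensity ratio per well.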 The following applies: HUVEC TNFa-induced p65 nuclear translocation; cell count: measured here: nuclei count (cytotoxicity indicator), at 2.08 µM; inhibition: at 2 µM, stronger effect = higher value, 0% TNFa-plus-vehicle, 100% no-TNFa wells.
The nature of test [2]: inhibitors of mutant huntingtin aggregation, primary screen, imaging, exon1htt(103Q)mCFP cells, high-content imaging (AID 483;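 active = visual image review flags a hit and inhibition of aggregation exceeds 20%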;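 also: compound exposure lasted 3 days before fixation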;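 as to nuclei count: percent of the per-plate median nuclei count of sample wells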). The following applies: exon1htt(103Q)mCFP cell line, aggregate imaging, at 2 µM; inhibition of aggregation: stronger effect = higher value; nuclei count: measured here: cell count, toxicity.
The nature of test [3]: inhibitors of E-selectin induction by TNFa, primary screen, imaging, HUVEC, immunofluorescence, MLSMR starter and 10KST1 sets (AID 487;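 active = visually confirmed hit in the image check and inhibition above 20%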;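 as to inhibition: signal is fraction of cell area covered by stained E-selectin grains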;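 as to nuclei count: 100% = median nuclei count of all wells on the same plate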). The following applies: HUVEC TNFalpha-induced E-selectin immunofluorescence imaging, at 2 µM; inhibition: stronger effect = higher value; nuclei count: measured here: cell number, toxicity.
Test [4] deals with Voltage-gated potassium channel subunit beta-2 (Rattus norvegicus) (UniProt P62483). Briefly: KvBeta enzyme negative modulators, primary screen, biochemical, NADPH fluorescence (AID 622;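 active = fluorescence slope higher than the sample average by over 3 SD, cut at about -0.22 in these data, passing the limit was not always enough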;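 also: slope of raw intensity against log time taken from 70 to 1610 s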). The following applies: recombinant KvBeta, 4-cyanobenzaldehyde reduction, at 10 µM, stronger effect = higher value.
Voltage-gated potassium channel subunit beta-2 (Rattus norvegicus), sequence (P62483 whole entry, looked up): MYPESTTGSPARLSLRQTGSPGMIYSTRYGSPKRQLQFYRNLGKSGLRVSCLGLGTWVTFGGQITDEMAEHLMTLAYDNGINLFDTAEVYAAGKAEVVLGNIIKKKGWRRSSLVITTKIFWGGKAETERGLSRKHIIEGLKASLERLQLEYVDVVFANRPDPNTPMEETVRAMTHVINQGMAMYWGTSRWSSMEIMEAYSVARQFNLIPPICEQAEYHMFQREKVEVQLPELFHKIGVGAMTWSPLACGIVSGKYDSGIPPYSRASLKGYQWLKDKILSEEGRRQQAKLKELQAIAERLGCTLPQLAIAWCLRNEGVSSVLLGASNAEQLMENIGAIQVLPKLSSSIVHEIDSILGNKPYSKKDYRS
The target is the same in test [5]. Briefly: KvBeta positive modulators, primary screen, biochemical, NADPH fluorescence (AID 623;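 active = NADPH fluorescence slope more negative than the mean of all samples by about 3 SD, 99.7% confidence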;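 also: fluorescence intensity change per second fitted from 20 to 320 s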). The conditions noted are these: Recombinant KvBeta, NADPH fluorescence decrease slope, 10 min; at 10 µM; stronger effect = lower value.
Test [6] addresses Alpha-2C adrenergic receptor (Homo sapiens) (UniProt P18825). Briefly: modulators of alpha2C/GIRK thallium flux, primary screen, cell-based, HEK293 alpha2C/GIRK1/2 (AID 624;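 active = fluorescence slope after compound addition differing from the mean of all screened samples at 99.7% confidence, in either direction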;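 also: slope of fluorescence ratio to pre-addition baseline per second over 15 to 24 s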). The following applies: thallium flux BTC fluorescence, at 10 µM, actives lie on both sides.
Test [7] can be described thus: inhibitors of Sendai virus-induced IRF3 signaling, primary screen, TLR/RLR signaling modifier project, cell-based, Sendai virus stimulus, luciferase, 10K MLSCN set (AID 602276;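 active = inhibition at or above 50% at 10 µM; inactive = inhibition below 50%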;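 also: firefly luciferase from ISG56 promoter only with Renilla not read in this screen; 0% = Sendai virus plus DMSO and 100% = medium plus DMSO without virus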). The conditions noted are these: HEK293 RL24 IRF3 luciferase reporter, at 10 µM, stronger effect = higher value.
Test [8] is described as follows: inhibitors of poly I:C-induced TLR3 signaling, primary screen, cell-based, poly I:C stimulus, luciferase, 10K MLSCN set (AID 602277;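 active = inhibition of the reporter signal at or above 50%; inactive = inhibition below 50%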). The conditions noted are these: HEK293-TLR3 RL24 IRF3 luciferase reporter, at 10 µM, stronger effect = higher value. For orientation: In a reporter assay the amount or activity of a reporter protein is the signal.

Alpha-2C adrenergic receptor (Homo sapiens), sequence (P18825 whole entry, looked up): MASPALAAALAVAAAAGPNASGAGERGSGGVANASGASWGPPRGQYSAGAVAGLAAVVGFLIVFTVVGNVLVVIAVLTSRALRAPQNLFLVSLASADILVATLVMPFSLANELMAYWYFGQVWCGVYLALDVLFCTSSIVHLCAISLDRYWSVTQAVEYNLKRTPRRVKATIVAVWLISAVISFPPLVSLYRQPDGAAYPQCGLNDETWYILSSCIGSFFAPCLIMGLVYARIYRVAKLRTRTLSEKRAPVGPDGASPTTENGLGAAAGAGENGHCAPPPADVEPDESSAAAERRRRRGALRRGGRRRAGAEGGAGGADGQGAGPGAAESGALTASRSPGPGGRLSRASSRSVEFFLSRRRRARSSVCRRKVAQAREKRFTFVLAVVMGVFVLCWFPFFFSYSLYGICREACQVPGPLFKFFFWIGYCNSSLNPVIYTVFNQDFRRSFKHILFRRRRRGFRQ

Consider `C=CCn1c(SCC(=O)NCCCC)nc2scc(-c3ccco3)c2c1=O`, for which the cell count in test [1] was found to be 650. The inhibition in test [1] was -6.7% (inactive); in test [3], -4.2% (inactive); in test [7], 19.3% (inactive); in test [8], 28.9% (inactive). For the same molecule, in test [2], the inhibition of aggregation was 2.2% (inactive). Further, the nuclei count was found to be 120% in test [2] and 99.8% in test [3]. Besides, the fluorescence slope in test [4] was -0.444 (inactive). Further, the NADPH fluorescence slope in test [5] is -3.5e-05 (inactive). In addition, the slope in test [6] was 0.00561 (inactive).

For `CCn1c(SCC(=O)Nc2ccc(Cl)cc2)nnc1C1CC1`, the cell count in test [1] was found to be 811. In addition, the inhibition in test [1] was 1.7% (inactive); in test [3], -54.5% (inactive); in test [7] it was 4.41% (inactive); in test [8], 17.1% (inactive). Moreover, the inhibition of aggregation in test [2] was 12.1% (inactive). For the same molecule, the nuclei count in test [2] was found to be 127%; in test [3] it was 97.1%. Further, the fluorescence slope in test [4] was -0.608 (inactive). Moreover, in test [5], the NADPH fluorescence slope was -1.6e-05 (inactive). Moreover, the slope in test [6] is 0.00675 (inactive).

`COc1cc2nc(SCC(=O)NC3CC3)n(CCC3=CCCCC3)c(=O)c2cc1OC`: in test [1], the cell count stood at 688. Moreover, the inhibition in test [1] was -4% (inactive); in test [3], -35.1% (inactive); in test [7] it was 14.1% (inactive); in test [8], 24.7% (inactive). In addition, the inhibition of aggregation in test [2] was 0.8% (inactive). Besides, the nuclei count in test [2] worked out at 101%; in test [3] it was 108%. Also, the fluorescence slope in test [4] is -0.427 (inactive). In addition, in test [5], the NADPH fluorescence slope is -4e-06 (inactive). The slope in test [6] is 0.00342 (inactive).

Turning to `C=CCc1cccc2cc(C(=O)NCc3cccnc3)c(=O)oc12`, in test [1], the cell count amounted to 329. The inhibition in test [1] is 3.5% (inactive); in test [3], 4.6% (inactive); in test [7], -3.91% (inactive); in test [8], 20.3% (inactive). For the same molecule, the inhibition of aggregation in test [2] is -4.3% (inactive). In addition, the nuclei count in test [2] is 101%; in test [3], 117%. In addition, the fluorescence slope in test [4] is -0.437 (inactive). In addition, the NADPH fluorescence slope in test [5] is 1.5e-05 (inactive). Besides, in test [6], the slope was 0.00312 (inactive).

As for `O=C(c1cnn2c(C(F)(F)F)cc(-c3ccco3)nc12)N1CCc2ccccc2C1`, the cell count in test [1] is 516. Also, the inhibition in test [1] was 2% (inactive); in test [3], -11.7% (inactive); in test [7], -19% (inactive); in test [8], -13.6% (inactive). The inhibition of aggregation in test [2] was 22.2% (inactive). The nuclei count in test [2] was found to be 92.9%; in test [3], 67%. Besides, the fluorescence slope in test [4] was -0.327 (inactive). Besides, in test [5], the NADPH fluorescence slope is 1.7e-05 (inactive). For the same molecule, in test [6], the slope was 0.00417 (inactive).

Regarding `O=C(COc1ccccc1)N1CCN(c2ncnc3c2cnn3-c2ccccc2)CC1`, the cell count in test [1] is 476. In addition, the inhibition in test [1] is 1% (inactive); in test [3], -4.4% (inactive); in test [7], 14.5% (inactive); in test [8] it was -0.433% (inactive). The inhibition of aggregation in test [2] is 1.3% (inactive). The nuclei count in test [2] came out at 108%; in test [3] it was 119%. Moreover, in test [4], the fluorescence slope was -0.623 (inactive). Also, in test [5], the NADPH fluorescence slope is -4e-05 (inactive). Besides, the slope in test [6] is 0.00515 (inactive).

Regarding `O=C(Cn1ncc2c(=O)oc3ccccc3c21)NCCCN1CCCC1=O`, the cell count in test [1] was found to be 807. Also, the inhibition in test [1] is -9.2% (inactive); in test [3], -33% (inactive); in test [7], 1.1% (inactive); in test [8] it was 24.5% (inactive). The inhibition of aggregation in test [2] was 10.5% (inactive). Besides, the nuclei count in test [2] is 84.8%; in test [3], 116%. The fluorescence slope in test [4] is -0.576 (inactive). For the same molecule, the NADPH fluorescence slope in test [5] was -1.5e-05 (inactive). In test [6], the slope was 0.00642 (inactive).

In the case of `COc1cccc(NC(=O)c2ccco2)c1`, in test [1], the cell count is 596. In addition, the inhibition is 5.6% (inactive) in test [1], 32.9% (inactive) in test [3], -31.2% (inactive) in test [7] and -128% (inactive) in test [8]. The inhibition of aggregation in test [2] is 7% (inactive). Further, the nuclei count came out at 93.3% in test [2] and 96.1% in test [3]. In test [4], the fluorescence slope was -0.401 (inactive). The NADPH fluorescence slope in test [5] is 6.1e-06 (inactive). Moreover, the slope in test [6] is 0.00282 (inactive).
